From PubChem
Shown are actives, neighbours in structure and some others; about 10% of the full set was active somewhere.
MCF10A rereplic – induces DNA re-replication in MCF 10a normal breast cells. MCF 10A DNA re-replication, Hoechst nuclear intensity, 48 h. Potency, µM (series often up to 46.1 µM), for inactives: at the top dose activity, positive = re-replication, usual class: activators. actives 2.9% (n = 350,000); also: % of control where 0% means no effect; nearly all actives have a fitted effect of over 50% in size
RORgamma inh – inhibitors of mouse ROR gamma transcriptional activity; Drosophila S2 Gal4-RORgamma UAS-luciferase reporter, 20 h; Potency, µM (highest dose often 53.6 µM), without a hit: at the top dose activity change, negative = inhibition, actives largely listed as inhibitors; actives 5.4% (n = 310,000); P51450; also: % is scaled to controls: 0 for no effect and ±100 for the full control effect; nearly all actives have a fitted effect of over 60% in size
Target sequence (P51450 whole entry, looked up, the tested form may be a part): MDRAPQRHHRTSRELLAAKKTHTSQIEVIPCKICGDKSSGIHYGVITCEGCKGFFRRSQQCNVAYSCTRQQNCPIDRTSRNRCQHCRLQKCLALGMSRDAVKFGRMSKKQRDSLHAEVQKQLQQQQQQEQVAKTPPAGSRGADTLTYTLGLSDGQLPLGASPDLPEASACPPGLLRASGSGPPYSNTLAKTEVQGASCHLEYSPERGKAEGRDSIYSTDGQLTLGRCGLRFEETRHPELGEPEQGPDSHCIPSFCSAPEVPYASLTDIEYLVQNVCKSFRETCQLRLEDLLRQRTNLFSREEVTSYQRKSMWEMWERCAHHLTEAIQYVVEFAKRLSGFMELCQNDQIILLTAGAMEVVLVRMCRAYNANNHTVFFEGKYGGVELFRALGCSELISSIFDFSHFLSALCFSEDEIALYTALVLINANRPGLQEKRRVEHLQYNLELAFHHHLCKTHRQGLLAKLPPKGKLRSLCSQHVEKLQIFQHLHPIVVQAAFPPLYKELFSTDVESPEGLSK
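Luminescence from a UAS-regulated Photinus luciferase reporter in stably transfected Drosophila Schneider cells is measured; decreased signal marks ROR gamma inhibition. Fusion expression is induced by 700 uM copper sulfate for 20 hr.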
VP16 counter – inhibits Gal4-VP16 luciferase reporter, ROR gamma counter-screen; Drosophila S2 Gal4-VP16 UAS-luciferase, luminescence, 20 h; Potency, µM (titrated, usually from 53.6 µM), without a hit: top-dose activity, negative = inhibition, usual class: inhibitors; actives 3.5% (n = 310,000); AID 2546;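 also: Gal4-VP16 expression switched on by copper sulfate through the metallothionein promoter; % is scaled to controls: 0 for no effect and ±100 for the full control effect; nearly all actives have a fitted effect of over 50% in size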
KB-V1 cytotox – KB-V1 MDR subline cytotoxicity; actives 3.4% (n = 400,000); Potency, µM (doses to about 46.1 µM), actives largely listed as cytotoxic; AID 1347076; KB-V1 MDR cells viability, CellTiter-Glo, 72 h; also: % is scaled to controls: 0 for no effect and ±100 for the full control effect; nearly all actives have a fitted effect of over 60% in size
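Luminescent ATP read-out (CellTiter-Glo, 10 min) measures survival of drug-selected KB-V1 MDR cells after 72 h, 37 degrees C compound exposure. Medium: phenol-red-free DMEM, 10% FBS. Values from fitted concentration-response curves.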
KB-3-1 cytotox – kills parental KB-3-1 adenocarcinoma cells. Potency, µM (series often up to 46.1 µM), actives largely listed as cytotoxic. AID 1347075. KB-3-1 viability, CellTiter-Glo ATP luminescence, 72 h. actives 1.4% (n = 400,000); also: % is scaled to controls: 0 for no effect and ±100 for the full control effect; nearly all actives have a fitted effect of over 60% in size
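Parental KB-3-1 adenocarcinoma cells in phenol-red-free DMEM with 10% FBS were pin-treated with compounds at several concentrations, incubated 72 h at 37 °C, and viability read by CellTiter-Glo luminescence; concentration-effect curves were fitted after normalization.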
SW480 rereplic – DNA re-replication induction in SW480 cells. Potency, µM (series often up to 46.1 µM), inactives show at the highest dose re-replication activation, most hits filed as activators. actives 1.8% (n = 340,000). SW480 DNA re-replication, Hoechst DNA content imaging, 48 h; also: % of control where 0% means no effect; nearly all actives have a fitted effect of over 55% in size
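Compounds, transferred as 23 nL by pin tool, were incubated with cells for 48 hr; DNA content per nucleus was then quantified by Hoechst staining and fluorescence plate imaging.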
The depositor's hits bear a star; i = inactive; u = inconclusive; x = not tested or not shown; [ ] = dose if it differs, or a comment. Calls follow the shape of the dose curve; as a rule, active = well fitted curve in the direction sought with a large enough effect; inconclusive = small, poorly fitted or top-dose-only effect, or another doubt; inactive = no such curve, though single readings can be large; an effect the other way counts as inactive or inconclusive. Potency is read from the fitted curve at half-maximal effect.

SMILES | MCF10A rereplic | RORgamma inh | VP16 counter | KB-V1 cytotox | KB-3-1 cytotox | SW480 rereplic
COc1ccc(-c2cc(-c3cccs3)c(C#N)c(SCC(=O)NCc3ccco3)n2)cc1 | 1.5µM* | 15% | -9% | u | u | 2.6µM*
O=C(CSc1nnc(-c2ccc(Cl)cc2)n1CC1CCCO1)NC1CCS(=O)(=O)C1 (stereo not given) | 1.2µM* | -16% | 11% | i | i | u
CC1=Nc2cc(C(=O)NC3CCC(C)CC3)ccc2Sc2c(C)ccc(C)c21 (stereo not given) | x | x | x | 0.26µM* | 0.52µM* | x
S=C(NCCc1ccccc1)Nc1ccc(Cl)cc1Cl | 12% | 4µM* | 16µM* | i | i | -3%[9.22 µM]
Cc1nnc(-c2cccc(Br)c2)c2cn(-c3ccccc3)nc12 | u | 38% | 0% | u | u | -3%
Cc1cc(C)cc(N(CCC#N)C(=O)COC(=O)CCc2c[nH]c3ccccc23)c1 | -1% | x | x | 21µM* | i | -3%
O=S(=O)(NC(=S)NC1CCCCC1)c1ccc(Cl)cc1 | 0% | 2.2µM* | 5.6µM* | i | i | -79%
CC(=O)Nc1cc(-c2ccncc2)cn2c(-c3ccccc3)cnc12 | x | x | x | i | i | x
COc1cc(C(=O)Nc2c(C(=O)Nc3ccccc3F)oc3ccccc23)cc(OC)c1OC | x | x | x | i | i | x
CCOC(=O)C1=NOC2(C1)C(=O)Nc1ccc(OC)cc12 (stereo not given) | x | x | x | u | i | x
O=c1c2c(-c3ccc(Cl)cc3)csc2nc2n1CCC2 | 11% | 29% | -14% | 18µM* | i | 8%
COCCN1C[C@@H](CO)O[C@@H](n2cnc3c(NCc4ccco4)ncnc32)C1 | x | x | x | i | i | x
S=C(Nc1ccc(Br)cc1)Nc1ccc2c(c1)OCCO2 | 0% | 18µM* | u | i | i | -4%
COCCCNC(=O)CN1C(=O)c2cccnc2Sc2ccccc21 | x | x | x | i | i | x
O=CN1CCc2c([nH]c3ccccc23)C1c1cccc2cccnc12 (stereo not given) | x | -1% | 5% | x | x | x
COc1cccc(CN(C)Cc2cc(=O)oc3c(C)c(C)ccc23)c1 | 13% | 41% | u | i | 16µM* | -10%
CCOC(=O)c1c(C)oc2c1c(C=NCc1ccccn1)c(O)c1ccccc12 | 12µM* | 6.3µM* | u | u | u | u
CCN(CC)S(=O)(=O)c1ccc(N/N=C(\C)c2ccncc2)nc1 | u | u | u | i | i | u
Cc1nc(NC(=O)C(C)(C)C)sc1-c1nc(N)sc1-n1cc(-c2ccccc2)nn1 | x | x | x | i | i | x
COC(=O)c1ccccc1S(=O)(=O)NNC(=O)Nc1ccccc1 | 8% | 11µM* | u | i | i | -5%
CCC[C@@H]1C[C@@]1(CCC)C(NP(=O)(c1ccccc1)c1ccccc1)c1ccc(Cl)cc1 (stereo not given in full) | x | -2% | -7% | x | x | x
OCC#Cc1ncc(C(F)(F)F)cc1Cl | u | u | 13µM* | i | i | u
CC(C)C[C@H](NC(=O)c1nc[nH]c1C(=O)NC(c1ccccc1)c1ccccc1)C(=O)OC(C)(C)C | u | 0.71µM* | 3.5µM* | u | u | u
Cc1c(NS(=O)(=O)c2ccc(Br)cc2)c(=O)n(-c2ccccc2)n1C | -3% | 20% | 4% | i | i | -6%
NC(=O)CSc1oc(-c2cccs2)nc1S(=O)(=O)c1ccc(Br)cc1 | x | x | x | i | i | x
O=C(Nc1ccc(S(=O)(=O)NCCc2ccccc2)cc1)c1ccc(Br)o1 | 14% | 8% | -3% | 10µM* | i | 3%
Cc1cc(C)nc(Nc2n[nH]c(-c3ccccc3Br)n2)n1 | 5% | 14µM* | u | i | i | -5%
